According to PubChem BioAssay:
Activity calls are given as the source filed them.

Experiments:
[1] = target: Albumin (Bos taurus) (UniProt P02769); assay: compounds binding labelled BSA control protein – biochemical, small-molecule microarray, Alexa647 label, 635/667 nm fluorescence, artefact control for SMM control protein annotation, profiling panel (AID 1118); details: BSA-A647 binding, fluorescence 635 nm, higher = more signal;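 also: score merges 667 nm emission intensity and signal-to-noise per printed compound spot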
[2] = probe aXIP binding to arrayed compounds – biochemical, NeuroSMM set, 635/667 nm fluorescence, primary screen (AID 1119); details: small-molecule microarray, higher = more signal, called active from +8 up or from −8 down;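 also: probe is the protein aXip251-270 applied at 1 µg/mL to compound-printed slides; binding of probe to printed compounds measured as 667 nm fluorescence plus signal to noise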
[3] = probe aNOTCH3 binding on compound microarray – biochemical, small-molecule microarray, 635/667 nm fluorescence, primary screen (AID 1120); details: higher = more signal;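 also: probe is a biotin-tagged antibody raised against NOTCH3 rather than NOTCH3 protein; score merges spot fluorescence near 667 nm with spot signal to noise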
[4] = probe aNOTCH2 binding on compound microarray – biochemical, small-molecule microarray, 635/667 nm fluorescence, primary screen (AID 1121); details: higher = more signal;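 also: score merges feature fluorescence read at 667 nm with its signal to noise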
[5] = target: Carbonic anhydrase 2 (Homo sapiens) (UniProt P00918); assay: compounds binding carbonic anhydrase 2 – biochemical, small-molecule microarray, Alexa647-labelled CAII, profiling panel (AID 1122); details: CAII-A647 binding fluorescence, higher = more signal
[6] = COS7 lysate on small-molecule microarray, probe aHis, 635 nm (AID 1123); details: COS7 cell lysate, fluorescence, higher = more signal;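 also: z-score combines 667nm fluorescence intensity with signal-to-noise per printed compound spot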
[7] = probe aLAP1 signal on lysate-treated microarray – cell lysate, small-molecule microarray, COS7 lysate, primary screen (AID 1124); details: probe aLAP1, fluorescence, higher = more signal;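 also: lysate comes from COS7 cells expressing LAP1 and is applied at 0.3 µg/mL; score merges spot fluorescence near 667 nm with signal-to-noise over triplicate slides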
[8] = system: Sam68 (KHDRBS1); assay: compounds binding KHDRBS1 protein – biochemical, small-molecule microarray, 635 nm fluorescence, primary screen (AID 1125); details: higher = more signal;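 also: score merges 667 nm channel intensity with signal to noise over triplicate slides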
[9] = system: Chordin-like protein 2 (CHRDL2); assay: compounds binding chordin-like 2 – biochemical, small-molecule microarray, 635 nm fluorescence, primary screen (AID 1126); details: fluorescence 635 nm, higher = more signal;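 also: printed compound slides probed with Chrdl2 protein at 4 µg/mL for 1 h at 4 C; score merges 667 nm emission intensity with signal to noise over three replicate slides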
[10] = target: Concanavalin-A (Canavalia ensiformis) (UniProt P02866); assay: compounds binding concanavalin A lectin – biochemical, small-molecule microarray, Alexa647 label, 635 nm, artefact control for SMM control protein annotation, primary screen (AID 1127); details: ConA-A647 binding fluorescence, higher = more signal;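 also: z combines 667 nm emission intensity with signal-to-noise across three replicate slides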
[11] = compounds binding Alexa647 anti-His antibody – biochemical, small-molecule microarray, 635 nm fluorescence, artefact control for SMM control protein annotation, primary screen (AID 1128); details: higher = more signal;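 also: score merges feature fluorescence with signal-to-noise for each printed compound spot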
[12] = system: Human papillomavirus type 1a E7 protein (residues 1-88); assay: HPV1a E7 small-molecule binders, primary screen, biochemical, small-molecule microarray, residues 1-88, 635 nm (AID 1129); details: small-molecule microarray binding, fluorescence 635 nm; higher = more signal
[13] = target: Focal adhesion kinase 1 (Homo sapiens) (UniProt Q05397); assay: PTK2 protein binding on printed compound slides – biochemical, small-molecule microarray, 635/667 nm fluorescence, BSA, DTT, primary screen (AID 1130); details: 635 nm fluorescence, higher = more signal;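 also: composite of spot emission at 667 nm and signal to noise over triplicate slides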
[14] = system: Fibrinogen (Alexa647-labelled); assay: Alexa647-fibrinogen binding to printed small molecules – biochemical, small-molecule microarray, 635/667 nm fluorescence, artefact control for SMM control-protein annotation, profiling panel (AID 1131); details: fibrinogen-A647 binding fluorescence, higher = more signal;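 also: z-score merges 667 nm fluorescence with per-spot signal-to-noise over triplicate slides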
[15] = target: Follistatin (Homo sapiens) (UniProt P19883); assay: FST protein binding to printed compounds – biochemical, small-molecule microarray, 635/667 nm fluorescence, primary screen (AID 1132); details: 635 nm fluorescence, higher = more signal
[16] = target: Fibroblast growth factor 2 (Homo sapiens) (UniProt P09038); assay: basic fibroblast growth factor binding to printed compounds – biochemical, small-molecule microarray, 635/667 nm fluorescence, primary screen (AID 1133); details: FGF2, fluorescence 635/667, higher = more signal
[17] = JC-1 mitochondrial potential readout, lung cancer cells – cell-based, A549, JC-1 fluorescence, basal, 24 h, 100 nL, profiling panel (AID 1138); details: higher = more signal;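 also: A549 lung adenocarcinoma cells under basal conditions with no added stimulus; test concentration not given here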
[18] = system: Lefty1; assay: Lefty1 protein binding to printed compounds – biochemical, small-molecule microarray, 635/667 nm fluorescence, primary screen (AID 1139); details: fluorescence 635/667, higher = more signal
[19] = system: wheat germ agglutinin (Triticum aestivum), Alexa647-labelled; assay: Alexa647-WGA lectin binding to printed small molecules – biochemical, small-molecule microarray, 635/667 nm fluorescence, artefact control for SMM control-protein annotation, profiling panel (AID 1140); details: WGA-A647 binding, 635 nm fluorescence, higher = more signal;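 also: score merges 667 nm feature emission with signal to noise over triplicate slides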
[20] = target: Luciferin 4-monooxygenase (Photinus pyralis) (UniProt P08659); assay: inhibition of purified Photinus pyralis luciferase – biochemical, luminescence, purified enzyme, 2006 set, primary screen (AID 1141); details: purified firefly luciferase, SteadyGlo luminescence, 30 min; higher = more signal, called active from +8 up or from −8 down;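 also: cell-free assay with purified firefly luciferase at 100 ng per well in PBS; test concentration not given here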
Chain of Luciferin 4-monooxygenase (Photinus pyralis) (P08659 whole entry, looked up): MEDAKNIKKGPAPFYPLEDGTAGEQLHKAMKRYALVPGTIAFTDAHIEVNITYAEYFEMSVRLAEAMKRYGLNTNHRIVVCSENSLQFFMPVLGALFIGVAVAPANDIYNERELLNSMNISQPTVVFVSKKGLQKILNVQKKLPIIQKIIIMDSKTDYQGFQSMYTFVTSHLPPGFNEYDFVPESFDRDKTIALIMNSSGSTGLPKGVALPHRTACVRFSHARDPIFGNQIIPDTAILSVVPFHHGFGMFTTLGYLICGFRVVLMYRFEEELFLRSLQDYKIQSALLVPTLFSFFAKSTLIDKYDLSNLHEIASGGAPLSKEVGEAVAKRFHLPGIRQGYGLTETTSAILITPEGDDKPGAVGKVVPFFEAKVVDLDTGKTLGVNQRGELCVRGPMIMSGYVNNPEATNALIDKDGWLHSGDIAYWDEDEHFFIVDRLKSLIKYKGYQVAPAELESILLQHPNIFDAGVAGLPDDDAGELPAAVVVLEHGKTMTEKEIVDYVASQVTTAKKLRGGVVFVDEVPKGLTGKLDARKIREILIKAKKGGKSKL

Chain of Fibroblast growth factor 2 (Homo sapiens) (P09038 whole entry, looked up): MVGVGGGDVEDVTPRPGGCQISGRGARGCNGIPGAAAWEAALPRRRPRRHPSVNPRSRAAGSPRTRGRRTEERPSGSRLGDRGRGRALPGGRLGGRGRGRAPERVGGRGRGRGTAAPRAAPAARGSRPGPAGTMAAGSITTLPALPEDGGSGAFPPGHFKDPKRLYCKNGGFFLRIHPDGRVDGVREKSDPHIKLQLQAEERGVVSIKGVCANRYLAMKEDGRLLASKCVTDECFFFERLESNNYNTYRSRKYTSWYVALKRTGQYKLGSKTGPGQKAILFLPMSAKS
Chain of Concanavalin-A (Canavalia ensiformis) (P02866 whole entry, looked up): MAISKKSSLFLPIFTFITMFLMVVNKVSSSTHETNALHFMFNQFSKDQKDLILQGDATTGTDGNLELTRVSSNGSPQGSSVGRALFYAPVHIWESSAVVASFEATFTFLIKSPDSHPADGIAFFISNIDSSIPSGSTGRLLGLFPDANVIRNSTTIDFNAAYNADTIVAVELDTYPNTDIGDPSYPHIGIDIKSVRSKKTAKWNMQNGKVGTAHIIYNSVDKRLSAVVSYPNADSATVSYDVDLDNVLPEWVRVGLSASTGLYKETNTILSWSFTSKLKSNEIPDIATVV
Chain of Follistatin (Homo sapiens) (P19883 whole entry, looked up): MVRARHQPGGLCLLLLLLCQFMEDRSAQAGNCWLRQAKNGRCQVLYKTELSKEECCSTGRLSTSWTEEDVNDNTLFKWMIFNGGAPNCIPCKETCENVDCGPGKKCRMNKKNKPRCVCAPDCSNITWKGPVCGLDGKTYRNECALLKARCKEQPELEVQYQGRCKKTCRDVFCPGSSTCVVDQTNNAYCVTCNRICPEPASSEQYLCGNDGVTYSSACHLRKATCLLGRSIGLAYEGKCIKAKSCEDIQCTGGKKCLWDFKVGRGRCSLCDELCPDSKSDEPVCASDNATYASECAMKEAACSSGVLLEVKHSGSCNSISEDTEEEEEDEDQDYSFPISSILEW
Chain of Albumin (Bos taurus) (P02769 whole entry, looked up): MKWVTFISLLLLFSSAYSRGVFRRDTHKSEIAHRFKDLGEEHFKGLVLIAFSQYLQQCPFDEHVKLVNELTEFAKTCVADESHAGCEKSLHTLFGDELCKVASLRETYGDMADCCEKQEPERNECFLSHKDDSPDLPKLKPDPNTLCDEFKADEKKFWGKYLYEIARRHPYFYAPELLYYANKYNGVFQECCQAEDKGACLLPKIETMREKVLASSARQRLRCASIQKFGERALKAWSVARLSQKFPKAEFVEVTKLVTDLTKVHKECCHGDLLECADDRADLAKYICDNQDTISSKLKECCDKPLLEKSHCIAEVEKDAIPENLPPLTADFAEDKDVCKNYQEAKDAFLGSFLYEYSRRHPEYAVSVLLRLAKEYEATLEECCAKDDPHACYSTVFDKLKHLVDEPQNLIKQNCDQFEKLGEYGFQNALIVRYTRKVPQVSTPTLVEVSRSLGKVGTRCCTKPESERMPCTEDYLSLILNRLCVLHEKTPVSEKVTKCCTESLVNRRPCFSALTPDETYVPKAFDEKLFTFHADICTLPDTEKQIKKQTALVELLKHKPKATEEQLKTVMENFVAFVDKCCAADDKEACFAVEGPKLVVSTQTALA
Chain of Focal adhesion kinase 1 (Homo sapiens) (Q05397 whole entry, looked up): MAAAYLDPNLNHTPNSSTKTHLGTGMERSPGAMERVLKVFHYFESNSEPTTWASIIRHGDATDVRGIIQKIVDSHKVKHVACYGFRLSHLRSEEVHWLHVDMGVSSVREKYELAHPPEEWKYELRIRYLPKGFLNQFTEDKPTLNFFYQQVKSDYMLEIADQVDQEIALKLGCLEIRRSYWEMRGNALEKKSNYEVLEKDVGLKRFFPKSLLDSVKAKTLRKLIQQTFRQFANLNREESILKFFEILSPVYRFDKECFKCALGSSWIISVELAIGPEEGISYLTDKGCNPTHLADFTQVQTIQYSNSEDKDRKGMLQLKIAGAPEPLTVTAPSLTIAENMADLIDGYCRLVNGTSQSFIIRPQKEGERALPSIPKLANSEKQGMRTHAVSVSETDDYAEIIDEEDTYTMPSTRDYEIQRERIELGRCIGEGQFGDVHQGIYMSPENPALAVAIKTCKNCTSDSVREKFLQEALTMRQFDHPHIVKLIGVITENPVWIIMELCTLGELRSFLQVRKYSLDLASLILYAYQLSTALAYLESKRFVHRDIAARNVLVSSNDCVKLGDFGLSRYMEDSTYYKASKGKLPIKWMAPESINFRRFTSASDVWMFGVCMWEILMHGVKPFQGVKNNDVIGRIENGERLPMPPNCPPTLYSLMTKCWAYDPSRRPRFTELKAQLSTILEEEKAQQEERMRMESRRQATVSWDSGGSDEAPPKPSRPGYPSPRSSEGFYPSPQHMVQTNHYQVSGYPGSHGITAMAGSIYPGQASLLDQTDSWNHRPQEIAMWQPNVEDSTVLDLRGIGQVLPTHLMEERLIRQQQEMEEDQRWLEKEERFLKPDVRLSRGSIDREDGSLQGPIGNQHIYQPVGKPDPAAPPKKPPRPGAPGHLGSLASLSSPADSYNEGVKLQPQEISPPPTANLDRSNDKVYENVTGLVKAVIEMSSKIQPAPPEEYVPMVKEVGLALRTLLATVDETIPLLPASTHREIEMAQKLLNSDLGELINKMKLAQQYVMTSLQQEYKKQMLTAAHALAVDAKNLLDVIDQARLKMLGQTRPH

Row | Compound | composite z-score [1] | composite Z-score [2] | composite z-score [3] | composite z-score [4] | composite z-score [5] | composite z-score [6] | composite z-score [7] | composite z-score [8] | composite z-score [9] | composite z-score [10] | composite z-score [11] | composite z-score [12] | composite z-score [13] | composite z-score [14] | composite z-score [15] | composite z-score [16] | z-score [17] | composite z-score [18] | composite z-score [19] | z-score [20]
1 | C=CC[C@]1(C(=O)NCc2ccccc2)COC(c2ccc(OCCCO)cc2)=N1 | 0.981 | 3.11 (inactive) | 0.0789 | 0.114 | 0.84 | 2.75 | 1.46 | -0.297 | -0.623 | -0.507 | 0.16 | -0.0156 | -0.19 | 0.295 | -0.431 | -0.87 | 1.03 | -0.95 | 1.02 | -0.218 (inactive)
2 | C=CCN1C(=O)[C@]2(O[C@H](CCn3cc([C@H](O)c4ccccc4)nn3)[C@@H]([Si](C)(C)c3ccc(OC)cc3)[C@@H]2C)c2cc(N3C(=O)c4cccc5cccc3c45)ccc21 | 0.626 | 0.783 (inactive) | -0.141 | -0.126 | 0.522 | 0.515 | 0.389 | 0.598 | -0.693 | 0.471 | 0.72 | 0.268 | 0.33 | 0.182 | -0.167 | 0.102 | 1.01 | 0.102 | 0.453 | -0.719 (inactive)
3 | C#CCN=C(N)N | -0.0077 | 0.322 (inactive) | 0.0276 | -0.0403 | 0.41 | 0.121 | 0.118 | 0.754 | 0.437 | 0.604 | 0.468 | 0.611 | -0.0375 | 0.802 | 0.785 | 0.388 | -0.317 | 0.858 | 0.299 | 0.523 (inactive)
4 | COc1ccc(CC[C@H](O)c2cccc(OCC(=O)OC(C)(C)C)c2)cc1 | 0.625 | 0.0178 (inactive) | -0.0014 | -0.0876 | 0.29 | 1.34 | 0.341 | 1.33 | 0.723 | 1.2 | 0.697 | 1.01 | 0.464 | 1.04 | 1.02 | 0.625 | 0.383 | 1.01 | 0.906 | 0.275 (inactive)
5 | CCCCC(O)C1C=CC2C(=O)NC(=O)C2N1Nc1ccc(Cl)cc1Cl (stereo not given) | 0.891 | 0.593 (inactive) | 0.23 | 0.0264 | 0.253 | 2.54 | 0.0614 | 0.0434 | -0.452 | 0.255 | 2.42 | 0.32 | 0.474 | -0.0628 | 0.413 | -0.596 | -1.16 | -0.654 | 0.87 | -1.31 (inactive)
6 | CCOC(=O)C1=CC[C@@H](c2ccccc2)N(S(=O)(=O)C[Si](C)(C)C)[C@H]1c1ccccc1 | 0.873 | -0.17 (inactive) | 0.138 | -0.0079 | 0.605 | 1.27 | -0.203 | 1.34 | 0.302 | 1.02 | 1.07 | 1.19 | 0.656 | 0.996 | 1.21 | 0.497 | -1.48 | 0.562 | 0.862 | 2.37 (inactive)
7 | CO[C@H]1O[C@H](CO)[C@@H](OC(=O)Nc2ccc3c(c2)OCO3)[C@@H]2OC(=O)[C@@H](Cc3ccccc3)C/C=C/C[C@H](Cc3ccccc3)C(=O)O[C@@H]12 | -0.052 | 0.883 (inactive) | 0.274 | 0.0318 | 0.552 | 0.859 | 0.48 | 0.943 | 0.455 | 0.921 | 2.53 | 1.18 | 0.458 | 0.659 | 0.974 | 0.684 | 2.76 | 0.433 | 0.214 | -1.01 (inactive)
8 | [N-]=[N+]=NCc1ccccc1C[C@]1(C(=O)N2CCOCC2)N=C(c2ccc(OCCCO)cc2)O[C@H]1c1ccccc1CN=[N+]=[N-] | 0.954 | -0.161 (inactive) | 0.598 | 0.502 | 0.802 | 3.34 | 0.853 | 1.3 | -0.655 | 1.14 | 2.97 | 1.25 | 0.681 | 0.963 | 1.3 | 1.92 | 1.68 | -0.232 | 1 | -1.25 (inactive)
9 | CCCC=C(CCC)[C@@H](NC(=O)c1ccccc1)c1ccc(C(=O)OC)cc1 | -0.122 | -0.222 (inactive) | 1.21 | -0.166 | 0.526 | 1.77 | 0.0914 | 0.823 | 0.308 | 0.711 | 0.877 | 0.598 | -0.17 | 0.214 | 1.06 | 1.1 | -1.71 | 0.439 | -0.0525 | 1.5 (inactive)
10 | C=CCC(OC(C)=O)[C@@H]1[C@@H](N(Cc2ccc(-c3ccccc3)cc2)C(=O)c2ccc(C)cc2)c2cc(OCCCO)ccc2N1C(=O)c1ccc2ccccc2c1 (stereo not given in full) | 0.608 | -0.46 (inactive) | 0.0282 | -0.127 | -0.104 | 0.756 | -0.031 | -0.15 | 0.0542 | -0.328 | -0.722 | 0.117 | -0.161 | -0.283 | 0.576 | -0.0502 | 1.68 | 0.297 | 0.008 | -1.9 (inactive)
11 | COc1ccc([Si](C)(C)[C@H]2[C@H](CCn3cc([C@H](O)c4ccccc4)nn3)O[C@@]3(C(=O)N(C)c4c(Br)cc(C)cc43)[C@@H]2C)cc1 | -0.628 | 1.94 (inactive) | -0.259 | -0.103 | -0.149 | -0.215 | -0.112 | 0.0516 | 0.182 | 0.005 | 0.523 | -0.212 | -0.472 | -0.496 | 1.5 | 1.87 | 0.134 | 1.37 | 0.343 | -0.877 (inactive)
